Results: PubChem BioAssay AID2289 (National Center for Advancing Translational Sciences (NCATS), 2010)
In all, about 340,000 compounds went through this assay and about 3,300 (0.97%) were called active. Not shown: some 9% with an inconclusive outcome. The call rests on the fitted dose curve; in most records, active means well fitted inhibition curve with a large enough effect; inconclusive means small, poorly fitted or top-dose-only effect, or effect the other way; inactive means flat fitted curve, though single readings scatter. This is one part of the list.

Test: qHTS Assay for Modulators of miRNAs and/or Inhibitors of miR-21; further: nearly all actives have a fitted effect of over 55% in size
Conditions: HeLa miR-21-FLuc reporter, luciferase luminescence, 48 h; actives lower the signal
Method in brief: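 HeLa cells stably expressing CMV-driven firefly luciferase with a downstream miR-21 binding sequence, endogenously expressing miR-21, were treated with titrations (up to about 40uM final) for 48 hours at 37 degree Celsius. Luciferase luminescence was read after lysis.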
Potency means the concentration at half of the fitted maximal effect.

Potency, active:
COc1ccc(NC(=O)c2ccccn2)cc1OC 11.7 µM
Clc1ccc(-c2nc3ccncc3[nH]2)cc1 7.36 µM
C=CCC(CC(O)COCCC)C(=O)NNC(=S)Nc1ccccc1 (stereo not given) 13.1 µM
O=C(COc1ccc2c(c1)OCO2)Nc1ccccc1C(F)(F)F 16.5 µM
O=C(NCC1CCCO1)c1cc(-c2ccccc2)on1 (stereo not given) 7.36 µM
O=C(/C(C=Nc1ccc(F)cc1)=C(/O)c1ccco1)C(F)(F)F 4.14 µM
COc1ccc(NC(=O)c2coc3ccccc23)cc1OC 9.27 µM
N#C/C(=C/c1ccc(O)c(O)c1)c1nc2ccccc2[nH]1 3.29 µM
COc1ccc(CNc2ncccc2[N+](=O)[O-])cc1 18.5 µM
O=C(N/N=C/c1ccncc1)c1cccs1 5.21 µM
Cc1nc2ccc(NC(=O)c3cccs3)cc2s1 3.69 µM
OC1CCCN(c2c3c(nc4cc(-c5cccc(F)c5)nn24)CCCC3)C1 (stereo not given) 2.07 µM
O=C(c1cnn(-c2cccc(F)c2)c1)c1ccccc1O 3.69 µM
Cc1ccc(COc2ccc(C)nc2[N+](=O)[O-])cc1 0.927 µM
c1ccn(-c2ccc(-c3ccn[nH]3)cc2)c1 6.56 µM
CC(=O)c1c(C)nc(-c2ccc(Cl)cc2)nc1N 1.65 µM
COc1ccc(-c2nc(-c3cccnc3)no2)cc1 0.826 µM
Cn1c(SCc2ccccc2Cl)nc2ccccc21 3.29 µM
COc1ccc(-c2nc(-c3cccnc3)no2)cc1OC 16.5 µM
Cc1nc2ccc(NC(=O)c3ccccc3)cc2s1 5.85 µM
COc1ccc(-c2noc(-c3cccnc3)n2)cc1OC 6.56 µM
O=C(CCN1C(=O)S/C(=C\C=C\c2ccccc2)C1=O)Nc1ccc(O)cc1 9.27 µM
CC(=O)COc1ccc2c3c(c(=O)oc2c1C)CCCCC3 3.29 µM
CCOC(=O)CCSc1nc(C)c2cc(C)ccc2n1 10.4 µM
Nc1ccc2nc(-c3ccc(Cl)cc3)[nH]c2c1 6.56 µM
Nc1cc([N+](=O)[O-])cc2oc(-c3ccccc3)cc12 14.7 µM
CCn1c(SCc2ccccc2Cl)nc2ccccc21 13.1 µM
COc1ccc(CNC(=O)CN2C(=O)CC(c3ccc(C)c(C)c3)=Nc3ccccc32)cc1 11.7 µM
Cc1ccc(/C=N/NC(=O)c2cccs2)s1 7.36 µM
c1ccc(Nc2nc(-c3ccccc3)ns2)cc1 0.414 µM
CCOc1ccccc1NC(=O)CN1C(=O)CC(c2ccc(C)c(C)c2)=Nc2ccccc21 8.26 µM
O=C(N/N=C/c1ccc2c(c1)OCO2)c1cccs1 1.65 µM
COc1ccc2nc(-c3ccccc3)cc(OC)c2c1 14.7 µM
CCC(C(=O)N1CCN(c2cccc(C)c2C)CC1)n1nc(C)c2sc3ccccc3c2c1=O (stereo not given) 8.26 µM
CCNC(=S)/N=C(\N)Nc1nc(C)c2cc(C)ccc2n1 5.85 µM
C/C(=N/NC(=O)c1ccoc1C)c1cccc(NC(=O)C(F)(F)F)c1 1.65 µM
COC(=O)c1ccc(CSC2=NCCS2)cc1 4.65 µM
C/C(=N/NC(=O)c1ccoc1C)c1cccc(NC(=O)C2CC2)c1 1.65 µM
O=C(COc1ccc2c(c1)OCO2)Nc1ccc(Cl)cn1 2.07 µM
CCOC(=O)c1cc(C(=O)Nc2ccc(C)c(F)c2)nn1C 4.65 µM
COc1ccc(-c2noc(-c3ccco3)n2)cc1OC 1.65 µM
COc1ccccc1Nc1ccc(Nc2ccccc2OC)nn1 7.36 µM
COc1ccccc1NC(=O)COc1ccc2c(c1)OCO2 7.36 µM
COc1ccccc1C(=O)OCc1nc(N)nc(Nc2ccccc2C)n1 18.5 µM
CCOC(=O)c1c(-c2ccccc2)cn2c(C)cc(C)nc12 5.85 µM
O=C(N/N=C\C=C\c1ccco1)c1cc(-c2ccc3ccccc3c2)n[nH]1 4.14 µM
CC(C)(C)c1ccc(C(=O)Nc2ccccc2Cl)cc1 0.826 µM
COc1ccc(NC(=S)Nc2ncccc2C)cc1OC 5.21 µM
Cc1ccc(C2=NN(S(C)(=O)=O)C(c3ccc4c(c3)OCO4)C2)cc1 (stereo not given) 0.521 µM
COC1=C/C(=C/c2c(O)c(C#N)c3ccccn23)C=CC1=O 11.7 µM
CC(=O)N1N=C(c2ccc(C)cc2)CC1c1ccc2c(c1)OCO2 (stereo not given) 7.36 µM
COc1ccc(-c2nc(-c3cccc(C)c3)no2)cc1OC 2.93 µM
COc1cc(/C=N/NC(=O)c2cccs2)ccc1O 10.4 µM
Cc1nc2ccc(NC(=O)c3ccc4ccccc4n3)cc2s1 3.69 µM
C/C(=N\N=C\c1ccc(N(C)C)cc1)c1cccc([N+](=O)[O-])c1 13.1 µM
CCOC(=O)c1cc(C(=O)Nc2ccccc2F)nn1C 1.85 µM
O=[N+]([O-])c1cccnc1NCCNc1ncc(C(F)(F)F)cc1Cl 2.93 µM
Cc1ccc(OCc2ccc(Br)cc2)c([N+](=O)[O-])n1 2.61 µM
CC(=O)C(C)Oc1ccc2c3c(c(=O)oc2c1C)CCCC3 (stereo not given) 16.5 µM
Cc1ccc(C(=O)Nc2cccnc2Cl)cc1Cl 3.69 µM
COc1cccc(-c2cc(C(=O)N3C(C)CCCC3C)no2)c1 (stereo not given) 3.29 µM
Cc1ccc(/C=N\Nc2cn[nH]c(=O)c2Cl)cc1 14.7 µM
COc1ccc(CN=C(C)c2c(C(F)(F)F)[nH]n(-c3nc4ccccc4s3)c2=O)cc1 7.36 µM
Cc1nc2ccccc2nc1N/N=C/c1ccc(O)cc1 18.5 µM
COc1cc(SC)ccc1C(=O)NCCOc1ccc(F)cc1 7.36 µM
CCCc1cc(C(=O)Nc2cc(C)ccc2O)no1 3.69 µM
CCOC(=O)c1cccc(COC(=O)c2cccc(-c3nnc(-c4ccccc4)o3)c2)c1 5.85 µM
Nc1nn2cc(-c3ccccc3)nc2c2ccccc12 0.521 µM
CC(C)c1ccc(CNc2nc(-c3ccco3)nn2C(=O)c2ccc([N+](=O)[O-])cc2)cc1 2.07 µM
Clc1cccc(Cl)c1C1=NOC(c2nnc(-c3ccccc3)o2)C1 (stereo not given) 13.1 µM
